# Data published in PubChem BioAssay.
# Activity calls are given as the source filed them.
# Experiments:
# Albumin (Bos taurus) = Albumin (Bos taurus) (UniProt P02769); assay: compounds binding labelled BSA control protein – biochemical, small-molecule microarray, Alexa647 label, 635/667 nm fluorescence, artefact control for SMM control protein annotation, profiling panel (AID 1118); details: BSA-A647 binding, fluorescence 635 nm, higher = more signal;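 also: score merges 667 nm emission intensity and signal-to-noise per printed compound spot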
# [1] = probe aXIP binding to arrayed compounds – biochemical, NeuroSMM set, 635/667 nm fluorescence, primary screen (AID 1119); details: small-molecule microarray, higher = more signal, called active from +8 up or from −8 down;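 also: probe is the protein aXip251-270 applied at 1 µg/mL to compound-printed slides; binding of probe to printed compounds measured as 667 nm fluorescence plus signal to noise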
# [2] = probe aNOTCH3 binding on compound microarray – biochemical, small-molecule microarray, 635/667 nm fluorescence, primary screen (AID 1120); details: higher = more signal;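 also: probe is a biotin-tagged antibody raised against NOTCH3 rather than NOTCH3 protein; score merges spot fluorescence near 667 nm with spot signal to noise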
# [3] = probe aNOTCH2 binding on compound microarray – biochemical, small-molecule microarray, 635/667 nm fluorescence, primary screen (AID 1121); details: higher = more signal;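 also: score merges feature fluorescence read at 667 nm with its signal to noise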
# [4] = molecular target: Carbonic anhydrase 2 (Homo sapiens) (UniProt P00918); assay: compounds binding carbonic anhydrase 2 – biochemical, small-molecule microarray, Alexa647-labelled CAII, profiling panel (AID 1122); details: CAII-A647 binding fluorescence, higher = more signal
# [5] = COS7 lysate on small-molecule microarray, probe aHis, 635 nm (AID 1123); details: COS7 cell lysate, fluorescence, higher = more signal;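 also: z-score combines 667nm fluorescence intensity with signal-to-noise per printed compound spot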
# [6] = probe aLAP1 signal on lysate-treated microarray – cell lysate, small-molecule microarray, COS7 lysate, primary screen (AID 1124); details: probe aLAP1, fluorescence, higher = more signal;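 also: lysate comes from COS7 cells expressing LAP1 and is applied at 0.3 µg/mL; score merges spot fluorescence near 667 nm with signal-to-noise over triplicate slides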
# Sam68 (KHDRBS1) = assay: compounds binding KHDRBS1 protein – biochemical, small-molecule microarray, 635 nm fluorescence, primary screen (AID 1125); details: higher = more signal;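 also: score merges 667 nm channel intensity with signal to noise over triplicate slides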
# [7] = test system: Chordin-like protein 2 (CHRDL2); assay: compounds binding chordin-like 2 – biochemical, small-molecule microarray, 635 nm fluorescence, primary screen (AID 1126); details: fluorescence 635 nm, higher = more signal;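 also: printed compound slides probed with Chrdl2 protein at 4 µg/mL for 1 h at 4 C; score merges 667 nm emission intensity with signal to noise over three replicate slides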
# [8] = molecular target: Concanavalin-A (Canavalia ensiformis) (UniProt P02866); assay: compounds binding concanavalin A lectin – biochemical, small-molecule microarray, Alexa647 label, 635 nm, artefact control for SMM control protein annotation, primary screen (AID 1127); details: ConA-A647 binding fluorescence, higher = more signal;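 also: z combines 667 nm emission intensity with signal-to-noise across three replicate slides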
# Concanavalin-A (Canavalia ensiformis), sequence (P02866 whole entry, looked up): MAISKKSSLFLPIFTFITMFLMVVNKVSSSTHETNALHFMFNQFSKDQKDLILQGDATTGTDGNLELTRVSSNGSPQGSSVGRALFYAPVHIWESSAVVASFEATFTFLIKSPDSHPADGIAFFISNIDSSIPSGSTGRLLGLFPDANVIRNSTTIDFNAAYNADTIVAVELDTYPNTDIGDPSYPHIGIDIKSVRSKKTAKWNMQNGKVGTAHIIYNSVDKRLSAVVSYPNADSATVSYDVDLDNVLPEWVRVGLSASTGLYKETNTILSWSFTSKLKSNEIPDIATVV
# Albumin (Bos taurus), sequence (P02769 whole entry, looked up): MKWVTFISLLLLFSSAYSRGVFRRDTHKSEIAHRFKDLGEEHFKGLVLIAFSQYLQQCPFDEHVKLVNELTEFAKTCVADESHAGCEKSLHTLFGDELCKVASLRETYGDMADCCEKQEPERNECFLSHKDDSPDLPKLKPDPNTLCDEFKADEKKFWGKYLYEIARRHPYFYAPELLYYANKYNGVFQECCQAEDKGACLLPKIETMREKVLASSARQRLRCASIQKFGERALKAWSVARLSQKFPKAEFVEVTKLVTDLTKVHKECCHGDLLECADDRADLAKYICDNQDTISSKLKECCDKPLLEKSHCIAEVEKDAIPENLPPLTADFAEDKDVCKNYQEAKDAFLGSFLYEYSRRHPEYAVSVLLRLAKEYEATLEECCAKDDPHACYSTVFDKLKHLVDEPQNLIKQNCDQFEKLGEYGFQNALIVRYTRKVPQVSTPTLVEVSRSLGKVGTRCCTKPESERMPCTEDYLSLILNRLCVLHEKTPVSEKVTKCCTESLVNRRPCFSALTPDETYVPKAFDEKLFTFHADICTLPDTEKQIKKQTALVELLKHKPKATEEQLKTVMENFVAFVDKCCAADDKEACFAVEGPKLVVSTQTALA
Structure (SMILES),composite z-score (Albumin (Bos taurus)),composite Z-score [1],composite z-score [2],composite z-score [3],composite z-score [4],composite z-score [5],composite z-score [6],composite z-score (Sam68 (KHDRBS1)),composite z-score [7],composite z-score [8]
O=C1O[C@H](c2ccccc2)[C@H](c2ccccc2)N2[C@H]1[C@@H](C(=O)NC[C@H](O)c1ccccc1)[C@]1(C(=O)Nc3ccc(C#CCCO)cc31)[C@H]2c1ccc(O)cc1,-0.746,1.33 (inactive),-0.0259,-0.14,-0.702,0.155,1.11,-0.317,-0.316,-0.743
C[C@]1(C(=O)NCc2ccccc2)c2ccccc2C(=O)N(Cc2ccc(OC(F)(F)F)cc2)[C@H]1c1ccc(CO)cc1,-0.125,0.843 (inactive),-0.211,-0.103,0.681,1.78,0.107,0.426,-0.256,0.592
CCOC(=O)C1=CCC(c2ccc(C#N)cc2)N(S(=O)(=O)c2ccc(C)cc2)C1 (stereo not given),0.886,0.356 (inactive),0.1,0.188,0.695,1.63,1.18,1.3,-0.1,1.14
COCCOC(=O)N1C(=O)[C@@]2(c3cc(C#CC4=CCCCC4)ccc31)[C@H](C(=O)N1CCc3cc(OC)c(OC)cc3C1)[C@H]1C(=O)O[C@H](c3ccccc3)[C@H](c3ccccc3)N1[C@@H]2c1ccccc1OCCO,-0.092,-0.243 (inactive),-0.068,-0.118,-0.0205,-0.0785,0.498,0.6,1.03,1.07
CO[C@H]1O[C@H](CO)[C@@H](OC(=O)Nc2ccc3c(c2)OCO3)[C@H](OC(=O)Nc2ccccc2)[C@H]1OC(=O)Nc1ccccc1,-0.21,0.118 (inactive),0.0773,-0.102,0.406,2.04,0.637,1.19,0.261,0.143
COC(=O)c1c(CC[C@@H](CO)NC(=O)N[C@@H](Cc2ccccc2)Cn2cc(C3(O)CCCCC3)nn2)oc(C(C)=O)c1C(=O)OC,0.357,-0.0293 (inactive),0.0893,-0.0942,0.253,0.287,-0.0804,1.29,0.625,0.82
[N-]=[N+]=NCc1ccccc1C[C@]1(C(=O)NCCN2CCOCC2)N=C(c2ccc(OCCCO)cc2)O[C@H]1c1ccccc1N=[N+]=[N-],0.926,0.255 (inactive),0.356,0.253,0.599,2.62,0.645,1.29,-0.509,1.16
CC(C)CNC(=O)[C@@]1(c2ccc([N+](=O)[O-])cc2)CC(=O)N(CC23CC4CC(CC(C4)C2)C3)[C@@H]1c1ccc(CO)cc1I,-0.0275,0.493 (inactive),0.54,-0.0001,0.259,2.03,0.451,1.32,0.499,0.974
CCCN1C(=O)[C@@]2(CCC(=O)OC(C)(C)C)N=C(c3ccc(OCCCO)cc3)O[C@H]2c2ccccc21,0.556,0.548 (inactive),0.0225,-0.0633,0.376,1.69,0.0436,1.31,0.345,0.958
CCN(CC)c1ccc(N2CC=CC34O[C@@H]5/C=C\CCCOC(=O)C5[C@H]3C(=O)N(C(CO)C(C)C)[C@@H]4C2=O)cc1 (stereo not given in full),-1.18,0.0855 (inactive),-0.165,-0.123,0.827,-0.21,-0.32,-0.384,-0.684,-0.467
COc1cc(CO)ccc1OC(C)=O,0.344,0.151 (inactive),0.262,0.0275,0.112,0.329,0.356,0.482,0.689,0.687
CN(C)CCCNC(=O)[C@@]1(Cc2ccccc2I)c2ccccc2C(=O)N(Cc2ccccc2C(F)(F)F)[C@H]1c1ccc(CO)cc1,-0.212,0.179 (inactive),-0.286,-0.146,0.662,2.4,0.557,1.02,-1.07,-0.17
[N-]=[N+]=NCc1ccccc1[C@@H]1OC(c2ccc(OCCCO)cc2)=N[C@]1(Cc1ccccc1)C(=O)N1CCCCC1,0.763,-0.623 (inactive),0.211,0.0215,0.471,1.52,-0.0921,1.32,0.581,1.14
CCCCCCCCCCC(O)C1C=CC2C(=O)N(Cc3ccccc3)C(=O)C2N1n1cnnc1 (stereo not given),0.834,0.797 (inactive),0.435,0.0605,0.485,1.1,0.687,1.11,-0.686,1.04
CCCCCCc1nc(CCCc2cc3c(c(CCCCCC)n2)[Si](C(C)C)(C(C)C)OC3)cc2c1[Si](C(C)C)(C(C)C)OC2,-1.17,-0.295 (inactive),-0.0427,-0.0649,-0.567,0.111,0.0313,-0.641,0.21,-0.569
CC(C)(C)N1CC=CC23O[C@@H]4C=CCOC(=O)[C@@H]4[C@H]2C(=O)N(CCCCCO)[C@@H]3C1=O (stereo not given in full),0.485,1.1 (inactive),-0.406,-0.229,0.82,0.121,1.25,-0.87,-0.612,-2.63
CN1C(=O)C2C=CC(C(O)c3ccccn3)N(Nc3ccccc3)C2C1=O (stereo not given),-0.0756,0.0956 (inactive),0.0711,-0.14,0.727,0.446,0.456,0.656,0.288,0.37

Structure (SMILES),composite z-score (Albumin (Bos taurus)),composite Z-score [1],composite z-score [2],composite z-score [3],composite z-score [4],composite z-score [5],composite z-score [6],composite z-score (Sam68 (KHDRBS1)),composite z-score [7],composite z-score [8]
COC(=O)[C@@]1(Cc2ccccc2)[C@H]2c3cc(C(=O)N(C)C)n(Cc4c(-c5ccccc5)noc4C)c3C[C@H]2CN1C(=O)c1ccccc1,1.01,-0.899 (inactive),0.187,0.379,0.437,2.63,-0.157,0.486,0.28,0.564
CC(C)OC(=O)CC(=O)CC(O)c1ccc(C#N)cc1 (stereo not given),-0.181,0.0371 (inactive),-0.0377,0.174,0.0258,0.657,0.649,0.438,-1.19,-0.6
C=C(COC)C(=O)CC[C@@H](OC(=O)c1cccnc1)c1ccc(CO)o1,0.158,0.509 (inactive),-0.0362,-0.157,0.481,0.387,0.823,0.532,0.739,0.341
C=C(COC)C(=O)CC[C@H](OC(C)=O)c1cccc(OCCO)c1,-0.768,0.157 (inactive),-0.165,-0.154,0.358,0.451,0.775,0.151,-0.298,-0.935
C=CCOC(=O)[C@H]1[C@@H]2C(=O)O[C@@H](c3ccccc3)[C@@H](c3ccccc3)N2[C@@H](c2ccc(OCCOC(=O)[C@@H]3C[C@@H]4C(=O)N5CCC[C@H]5C(=O)N4[C@@H]3c3ccc(O)cc3)cc2)[C@]12C(=O)Nc1ccccc12,-0.854,0.0088 (inactive),0.299,-0.104,0.268,1.36,0.261,1.33,1.03,0.93
CCCCC=C[C@@H](NC(=O)c1ccco1)c1ccccc1,0.844,-0.474 (inactive),-0.0947,-0.0419,-0.406,0.0455,-0.358,-0.708,-0.134,1.01
COCCOC(=O)N1C(=O)[C@@]2(c3cc(C#CCC(C(=O)OC)C(=O)OC)ccc31)[C@H](c1ccccc1OCCO)N1[C@H](c3ccccc3)[C@H](c3ccccc3)OC(=O)[C@H]1[C@@H]2C(N)=O,0.101,-0.167 (inactive),0.173,-0.0357,0.503,2.03,1.5,1.25,0.237,1.07
COCC1=C2[C@@H](CCc3ccccc3)OB(O)C[C@@H]2[C@@H]2C(=O)N(Cc3ccccc3)C(=O)[C@@H]2C1,0.818,-0.524 (inactive),-0.102,-0.14,0.404,0.532,-0.0804,-0.42,0.137,-0.777
Cc1ccc(S[C@]2(C(=O)O)CC(=O)N(C3Cc4ccccc4C3)[C@@H]2c2ccc(CO)cc2I)cc1,-0.133,-0.0549 (inactive),-0.0725,-0.0799,0.675,1.1,0.672,-0.0018,0.0442,0.181
COCCOC(=O)N1C(=O)[C@@]2(c3cc(C#CCNC(N)=O)ccc31)[C@H](c1ccc(O)cc1)N1[C@H](c3ccccc3)[C@H](c3ccccc3)OC(=O)[C@H]1[C@@H]2C(=O)NC[C@H](O)c1ccccc1,-0.302,0.297 (inactive),0.108,-0.0165,0.044,0.956,0.608,1.13,1.38,1.16
[N-]=[N+]=NCc1ccccc1C[C@]1(C(=O)O)N=C(c2ccc(OCCCO)cc2)O[C@H]1c1ccccc1CN=[N+]=[N-],0.938,-0.313 (inactive),-0.027,-0.011,0.696,2.7,0.513,1.34,-0.69,1.17
CCCCCN1CC=CC23O[C@@H]4/C=C\CCC(C)OC(=O)C4[C@H]2C(=O)N(CCCCCO)[C@@H]3C1=O (stereo not given in full),-0.299,-0.127 (inactive),-0.149,-0.144,0.685,-0.389,-0.29,-1.09,-0.793,-0.541
COc1ccc(CCN2C(=O)[C@@]3(Cc4ccccc42)c2ccccc2C(=O)N(Cc2ccccc2Cl)[C@H]3c2ccc(CO)cc2)cc1,-0.091,-0.0503 (inactive),-0.125,-0.137,0.855,-0.247,0.296,-0.383,-1.06,-0.199
O=C(CS)NCCCCCCNC(=O)[C@@H]1C[C@@H]2C(=O)N3CCC[C@H]3C(=O)N2[C@@H]1c1ccc(O)cc1,-0.766,3.04 (inactive),-0.273,-0.116,0.645,2.88,0.827,0.5,0.361,0.443
COc1cc2c(cc1OC)CN(C(=O)[C@@H]1[C@H]3C(=O)O[C@H](c4ccccc4)[C@H](c4ccccc4)N3[C@H](c3ccccc3OCCO)[C@@]13C(=O)Nc1ccc(C#CCNC(N)=O)cc13)CC2,0.301,0.545 (inactive),0.37,-0.0251,0.377,2.65,1.15,1.31,0.981,1.11
CCOC(=O)[C@H]1C/C=C/C[C@H](C(=O)OCC)C(=O)O[C@H]2[C@@H](OC)O[C@H](CO)[C@@H](OC(=O)Nc3ccc4c(c3)OCO4)[C@@H]2OC1=O,0.783,0.622 (inactive),0.0927,-0.0425,0.484,1.74,0.143,0.521,-0.384,0.468
[N-]=[N+]=Nc1ccccc1[C@@H]1OC(c2ccc(OCCCO)cc2)=N[C@]1(CCS(=O)(=O)c1ccccc1)C(=O)N1CCOCC1,0.815,0.167 (inactive),0.287,0.0263,0.618,2.89,0.483,1.29,-0.535,1.1
